For 23 molecules, AC50 and outcome results are on record in PubChem BioAssay (EPA / NIEHS).

Read-out in test [1]: Monokine induced gamma interferon (MIG), CXCL9 (gene 4283)
The test can be described thus: BSK_SAg_MIG: BioMAP Diversity Plus: SAg Assay for Monokine induced gamma interferon (MIG) Biomarker Activity (AID 2283092). The note with it: primary human HUVEC with PBMC; actives raise or lower the signal. In outline:
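HUVEC plus human PBMC co-culture, chemicals dosed and MIG (CXCL9) quantified by ELISA at 24 h. Bidirectional curve fitting against DMSO as negative control and baseline, so both gain and loss of signal count as activity.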

Test [2] can be described thus: BSK_SAg_PBMCCytotoxicity: PBMC Cytotoxicity Assessment in the BioMAP Diversity Plus: SAg Assay (AID 2283093).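 For AC50: PBMC superantigen activated with SEB plus TSST-1 one hour after compound addition.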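 Note: PBMC viability measured as Alamar Blue reduction fluorescence at 546/580 nm; fitted both ways against DMSO so a hit may be loss or gain of signal.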 To be noted: primary human HUVEC with PBMC. In outline: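 Alamar Blue reduction (6 h, ex/em 546/580 nm) read after 90 h culture of PBMC pre-dosed 1 h then stimulated with SEB plus TSST-1, 20 ng/mL each. Gain or loss of signal fitted relative to DMSO.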
Read-out in test [3]: Interleukin-8 (IL8), CXCL8 (gene 3576)
Briefly: BSK_SAg_IL8: BioMAP Diversity Plus: SAg Assay for Interleukin-8 (IL8) Biomarker Activity (AID 2283094). The note with it: primary human HUVEC with PBMC; actives raise or lower the signal. In outline: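 Chemicals were dosed onto a human endothelial–PBMC co-culture, and IL-8 was quantified by ELISA after 24 h. Both increases and decreases were fitted relative to DMSO.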

Test [4] in a line: BSK_SAg_Proliferation: Cell Proliferation Assessment in the BioMAP Diversity Plus: SAg Assay (AID 2283095).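 Note: relative cell number as total protein by SRB absorbance in sub-confluent culture.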 The note with it: primary human HUVEC with PBMC. In outline: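 Absorbance of sulforhodamine B at 560 nm reports total protein in a human vascular endothelial/PBMC co-culture after 96 h chemical exposure. Gain or loss of signal is fitted in both directions against DMSO.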

The nature of test [5]: BSK_SAg_SRB: Viability Assessment in the BioMAP Diversity Plus: SAg Assay (AID 2283096).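 Note: cells read one day after compound addition; hits may be either gain or loss of signal compared with DMSO.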 The note with it: primary human HUVEC with PBMC. The method, boiled down:
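SRB absorbance at 560 nm served as the viability read-out. Cells (HUVEC plus peripheral blood mononuclear cells) were TCA-fixed and stained 24 h post-dosing; activity fitted in both directions against DMSO controls.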

For test [6], the target named is human CYP19A1, CYP19A1 (gene 1588) (UniProt P11511). The test can be described thus: NVS_ADME_hCYP19A1: NovaScreen (NVS) CYP450-related Enzyme Activity (ADME) Assay for human CYP19A1 (AID 2283098; active = hit-call score of the fitted dose curve at least 0.9, where 1 is the maximum;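 for AC50: potency for inhibitors seen as loss of fluorescent enzyme signal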). The method, boiled down:
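Primary testing was in duplicate at a single 10 uM concentration, with actives followed up in concentration-response series. Fluorescence read-out of recombinant enzyme activity at 0.5 h, cell-free. Acetonitrile was the negative-control baseline.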

Test [7] has as its target human CYP1A1, CYP1A1 (gene 1543) (UniProt P04798). The test can be described thus: NVS_ADME_hCYP1A1: NovaScreen (NVS) CYP450-related Enzyme Activity (ADME) Assay for human CYP1A1 (AID 2283100; active = hit-call score of the fitted dose curve at least 0.9, where 1 is the maximum). The method, boiled down:
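Compounds first went through duplicate single-concentration testing at 10 uM against purified CYP1A1. Those passing a threshold such as 30% inhibition entered singleton dose-response, highest concentration 20 uM. Signal was fluorescence measured after 1 hour.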

The target of test [8] is human CYP2A6, CYP2A6 (gene 1548) (UniProt P11509). Briefly: NVS_ADME_hCYP2A6: NovaScreen (NVS) CYP450-related Enzyme Activity (ADME) Assay for human CYP2A6 (AID 2283099; active = hit-call score of the fitted dose curve at least 0.9, where 1 is the maximum). In outline:
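Recombinant human CYP2A6 from insect cells was incubated with chemical for 0.5 h and activity read by fluorescence. Single-concentration duplicates at 10 uM preceded concentration-response testing to 20 uM, with activity referenced to acetonitrile.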

Test [9] has as its target human CYP2B6, CYP2B6 (gene 1555) (UniProt P20813). Briefly: NVS_ADME_hCYP2B6: NovaScreen (NVS) CYP450-related Enzyme Activity (ADME) Assay for human CYP2B6 (AID 2283101; active = hit-call score of the fitted dose curve at least 0.9, where 1 is the maximum). How it is done:
NVS_ADME_hCYP2B6 is a biochemical, single-readout assay that uses extracted gene-proteins in a cell-free assay. Measurements were taken 1 hour after chemical dosing in a 96-well plate.NVS_ADME_hCYP2B6 is one of one assay component(s) measured or calculated from the NVS_ADME_hCYP2B6 assay. It is designed to make measurements of enzyme activity, a form of enzyme reporter, as detected with fluorescence intensity signals by Fluorescence technology.Data from the assay component NVS_ADME_hCYP2B6 was analyzed into 1 assay endpoint. This assay endpoint, NVS_ADME_hCYP2B6, was analyzed in the positive analysis fitting direction relative to Acetonitrile as the negative control and baseline of activity. Using a type of enzyme reporter, loss-of-signal activity can be used to understand changes in the enzymatic activity as they relate to the gene CYP2B6. Furthermore, this assay endpoint can be referred to as a primary readout, because this assay has produced multiple assay endpoints where this one serves a enzymatic activity function. To generalize the intended target to other relatable targets, this assay endpoint is annotated to the cyp intended target family, where the subfamily is xenobiotic metabolism.
Binding assays used specific radioligands (tritiated, iodinated) with non-radioactive competitive displacement ligands in agonist or antagonist protocols (as indicated) and various reference compounds and inhibitors to titrate specific binding to receptors and transporters. Most enzyme assays (CYPs, kinases, phosphatases, proteases, HDACs) used recombinant protein and specific substrates (fluorescence mostly, some colorimetric and radioactive) and inhibitors, followed by a biochemical separation of substrate and product. All assays for the biochemical HTS were initially run in duplicate at a single concentration (10 uM for CYP450 assays and 25 uM for all others). […] Each assay was run with positive and negative controls, and concurrent controls on every plate. The follow-up (secondary) screen tested active chemical-pairs in concentration series, as well as a few additional assays not tested in the primary screen, some selected negative inactives, and several cases re-run in the concentration series for confirmatory purposes.

In test [10] the target is human CYP1A2, CYP1A2 (gene 1544) (UniProt P05177). The test can be described thus: NVS_ADME_hCYP1A2: NovaScreen (NVS) CYP450-related Enzyme Activity (ADME) Assay for human CYP1A2 (AID 2283102; active = hit-call score of the fitted dose curve at least 0.9, where 1 is the maximum;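 for AC50: fluorescence from turnover of a fluorogenic substrate by recombinant insect-cell CYP1A2; potency for inhibition since loss of fluorescence marks reduced CYP1A2 activity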). The method, boiled down: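 Compounds were tested at 10 uM in duplicate against recombinant CYP1A2 produced in insect cells. Enzyme activity was measured by fluorescence 0.5 h after dosing, with loss of signal versus acetonitrile control. Active compounds were re-tested in concentration series.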
Chain of human CYP1A2, CYP1A2 (gene 1544) (P05177 whole entry, looked up): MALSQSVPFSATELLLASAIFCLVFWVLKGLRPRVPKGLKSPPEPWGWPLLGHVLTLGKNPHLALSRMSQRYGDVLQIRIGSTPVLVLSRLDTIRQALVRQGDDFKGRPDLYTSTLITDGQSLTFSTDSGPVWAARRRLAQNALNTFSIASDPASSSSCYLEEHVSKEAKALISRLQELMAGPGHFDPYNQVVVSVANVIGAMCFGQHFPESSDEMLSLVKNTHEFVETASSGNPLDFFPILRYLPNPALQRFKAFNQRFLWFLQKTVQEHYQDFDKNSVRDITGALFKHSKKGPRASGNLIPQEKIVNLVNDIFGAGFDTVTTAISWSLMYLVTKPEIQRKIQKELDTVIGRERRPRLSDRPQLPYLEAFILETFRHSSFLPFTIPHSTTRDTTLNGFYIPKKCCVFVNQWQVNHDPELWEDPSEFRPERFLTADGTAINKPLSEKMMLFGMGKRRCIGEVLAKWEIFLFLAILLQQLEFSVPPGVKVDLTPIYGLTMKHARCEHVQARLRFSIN

Molecules are shown by their SMILES. “And” between values parts separate entries of the source, which are not always exact repeats. Equal entries are not always repeated. Records with an inconclusive call do not appear. The source made the active and inactive calls. Rule for the calls, unless noted: active = hit-call score of the fitted dose curve at least 0.9, where 1 is the maximum; inactive = score below 0.9.

Chain of human CYP19A1, CYP19A1 (gene 1588) (P11511 whole entry, looked up): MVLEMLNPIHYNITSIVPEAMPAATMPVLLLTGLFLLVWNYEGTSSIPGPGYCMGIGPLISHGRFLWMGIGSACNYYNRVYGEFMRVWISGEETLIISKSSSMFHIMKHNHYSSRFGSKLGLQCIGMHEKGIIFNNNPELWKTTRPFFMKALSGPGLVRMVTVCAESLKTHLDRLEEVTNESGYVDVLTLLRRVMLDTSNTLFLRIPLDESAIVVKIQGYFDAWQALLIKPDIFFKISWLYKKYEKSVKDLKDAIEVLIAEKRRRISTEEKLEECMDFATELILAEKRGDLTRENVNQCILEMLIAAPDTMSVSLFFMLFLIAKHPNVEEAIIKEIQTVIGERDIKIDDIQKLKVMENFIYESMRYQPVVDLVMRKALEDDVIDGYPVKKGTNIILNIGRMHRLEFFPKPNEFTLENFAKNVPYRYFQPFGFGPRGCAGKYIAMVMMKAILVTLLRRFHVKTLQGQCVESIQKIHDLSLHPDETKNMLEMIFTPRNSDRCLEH
Chain of human CYP2A6, CYP2A6 (gene 1548) (P11509 whole entry, looked up): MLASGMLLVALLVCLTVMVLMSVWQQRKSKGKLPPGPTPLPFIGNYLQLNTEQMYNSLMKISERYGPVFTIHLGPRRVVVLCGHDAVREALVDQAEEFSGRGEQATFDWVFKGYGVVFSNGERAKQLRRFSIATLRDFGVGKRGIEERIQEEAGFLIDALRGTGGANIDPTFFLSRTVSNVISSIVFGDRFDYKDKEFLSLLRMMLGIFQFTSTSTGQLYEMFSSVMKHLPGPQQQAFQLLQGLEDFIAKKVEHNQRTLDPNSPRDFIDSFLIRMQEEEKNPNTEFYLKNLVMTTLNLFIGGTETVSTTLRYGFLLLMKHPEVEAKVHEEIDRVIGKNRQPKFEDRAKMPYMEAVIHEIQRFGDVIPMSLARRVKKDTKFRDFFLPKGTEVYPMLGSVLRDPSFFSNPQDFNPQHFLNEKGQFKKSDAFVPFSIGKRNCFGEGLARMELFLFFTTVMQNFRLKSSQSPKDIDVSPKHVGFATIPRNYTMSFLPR
Chain of human CYP2B6, CYP2B6 (gene 1555) (P20813 whole entry, looked up): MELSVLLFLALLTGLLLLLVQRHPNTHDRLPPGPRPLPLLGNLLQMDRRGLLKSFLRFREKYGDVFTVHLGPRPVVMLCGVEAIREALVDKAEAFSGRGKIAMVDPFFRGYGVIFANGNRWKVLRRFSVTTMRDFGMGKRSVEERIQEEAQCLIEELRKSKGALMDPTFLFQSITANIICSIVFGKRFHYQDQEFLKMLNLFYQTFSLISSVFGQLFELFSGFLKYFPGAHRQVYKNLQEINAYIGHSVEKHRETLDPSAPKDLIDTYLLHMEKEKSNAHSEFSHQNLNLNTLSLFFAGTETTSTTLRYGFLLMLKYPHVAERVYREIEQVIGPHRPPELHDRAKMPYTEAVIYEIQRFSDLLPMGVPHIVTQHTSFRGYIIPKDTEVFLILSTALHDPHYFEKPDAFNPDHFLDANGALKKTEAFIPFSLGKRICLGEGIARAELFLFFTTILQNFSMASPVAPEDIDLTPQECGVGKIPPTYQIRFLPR
Chain of human CYP1A1, CYP1A1 (gene 1543) (P04798 whole entry, looked up): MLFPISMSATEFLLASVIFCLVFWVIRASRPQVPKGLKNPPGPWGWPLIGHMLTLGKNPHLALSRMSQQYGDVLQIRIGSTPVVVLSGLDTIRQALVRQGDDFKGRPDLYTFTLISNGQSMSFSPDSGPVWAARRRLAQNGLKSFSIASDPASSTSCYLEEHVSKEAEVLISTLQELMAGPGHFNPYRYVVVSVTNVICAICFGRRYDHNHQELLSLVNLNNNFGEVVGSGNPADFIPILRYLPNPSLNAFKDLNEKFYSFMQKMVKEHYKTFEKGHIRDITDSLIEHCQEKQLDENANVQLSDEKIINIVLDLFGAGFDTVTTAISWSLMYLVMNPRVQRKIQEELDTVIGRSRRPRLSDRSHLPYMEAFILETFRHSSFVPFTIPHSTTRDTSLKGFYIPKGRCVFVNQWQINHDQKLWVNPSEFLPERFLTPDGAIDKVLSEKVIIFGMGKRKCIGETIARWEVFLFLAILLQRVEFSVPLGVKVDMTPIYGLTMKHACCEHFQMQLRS

A word on the AC50: it is the concentration at which the activity in the assay is half-maximal. With `O=C(Nc1ccc([N+](=O)[O-])cc1Cl)c1cc(Cl)ccc1O`, the AC50 is 0.289 µM (active) in test [1]; 1.78 µM (active) in [2]; 0.493 µM (active) in test [3]; 0.148 µM (active) in test [4]; 0.65 µM (active) in test [5].
As for `CC(C)(C)[C@@H](O)[C@@H](Cc1ccc(Cl)cc1)n1cncn1`, the result in test [1] and in test [5] was inactive. The AC50 in test [2] is 3.76 µM (active); in test [3], 7.99 µM (active); in [4], 12.6 µM (active).
Turning to `COC(=O)c1c(Cl)nn(C)c1S(=O)(=O)NC(=O)Nc1nc(OC)cc(OC)n1`, the outcome in test [1], in test [2], in test [3], in test [4] and in test [5] was inactive.
For `COC(=O)c1ccccc1C(=O)O`, the outcome in test [1], in test [2], in [3], in [4], in [5] and in test [7] was inactive. Moreover, in [6], the AC50 is 3.5 µM (active).
As to `CCCOC(=O)c1ccc(C(=O)OCCC)nc1`, the result in test [1], in test [2], in test [3], in test [4], in [5] and in test [6] was inactive.
For `O=C(c1ccccc1)C1CCCCC1`, the result in [1], in test [2], in test [3], in test [4], in test [5] and in test [6] was inactive.
Turning to `N#CSCSc1nc2ccccc2s1`, the AC50 is 11.6 µM (active) and 9.68 µM (active) in test [1]; 909 nM (active) and 2.23 µM (active) in test [2]; 5.44 µM (active) and 10.9 µM (active) in test [3]; 783 nM (active) and 1.76 µM (active) in test [4]; 18.2 µM (active) and 10.5 µM (active) in [5]; 3.06 µM (active) in test [8]. In addition, the figures for the concentration at half-maximal activity (AC50) in test [9] and in [10] were 1.87 µM (active) and 3.44 µM (active), respectively.
As to `CN(C)C(=O)Nc1ccc(Cl)c(Cl)c1`, the outcome in [1], in [2], in [3], in test [4] and in test [5] was inactive. For the same molecule, the concentration at half-maximal activity (AC50) in test [10] is 1.63 µM (active).
As to `CCCN(CCC)c1c([N+](=O)[O-])cc(C(F)(F)F)c(N)c1[N+](=O)[O-]`, the AC50 is 31.7 µM (active) in test [1]; 15 µM (active) in [2]; 20 µM (active) in test [3]; 21 µM (active) in test [4]; 14.7 µM (active) in [5]; 6.02 µM (active) in [10].
For the molecule `O=C(c1ccc(O)cc1O)c1ccc(O)cc1O`, the outcome in test [1], in test [2], in test [3] and in [5] was inactive. Besides, the concentration at half-maximal activity (AC50) in test [4] is 20 µM (active); in test [6] it was 5.78 µM (active) and 5.75 µM (active) and 7.34 µM (active); in test [9] it was 6.26 µM (active); in test [10] it was 4.04 µM (active).
In the case of `CSC(=O)c1cccc2nnsc12`, the outcome in [1], in test [2], in test [3], in test [4] and in [5] was inactive. Further, the AC50 is 1.22 µM (active) in [8] and 0.653 µM (active) in [10].
As for `COC(=O)c1ccccc1S(=O)(=O)NC(=O)Nc1nc(OC(F)F)cc(OC(F)F)n1`, the outcome in test [1], in [2], in test [3], in [4] and in [5] was inactive. In test [10], the AC50 was 5.43 µM (active).
For the molecule `CCCCCCC(C)OC(=O)COc1nc(F)c(Cl)c(N)c1Cl` (stereo not given), the AC50 is 38.5 µM (active) in test [1]; 12.3 µM (active) in test [2]; 29.1 µM (active) in test [3]; 9.53 µM (active) in test [4]; 34.9 µM (active) in [5]. Also, in test [10], the molecule was called inactive.
With `c1ccc2[nH]c(-c3cscn3)nc2c1`, the outcome in [1], in test [2], in test [3], in [4] and in test [5] was inactive. For the same molecule, the AC50 in [7] was 4.65 µM (active); in test [10], 2.47 µM (active).
On to `COC(=O)CSc1cc(N=c2sc(=O)n3n2CCCC3)c(F)cc1Cl`, for which the outcome in test [1], in test [2], in test [3], in test [4], in test [5] and in [6] was inactive. The outcome in test [7] and in test [10] was inactive.
Regarding `CC(=O)[C@H]1CC[C@H]2[C@@H]3CCC4=CC(=O)CC[C@]4(C)[C@H]3CC[C@]12C`, the outcome in [1], in [3] and in test [6] was inactive. Besides, the half-maximal activity concentration (AC50) was 9.94 µM (active) in test [2], 28.8 µM (active) in [4] and 4.21 µM (active) in test [5].
As for `CCOC(=O)C(C)Oc1ccc(Oc2nc3ccc(Cl)cc3o2)cc1` (stereo not given), the result in test [1], in test [2], in test [3], in test [5] and in test [10] was inactive. Moreover, the AC50 in [4] was 32 µM (active).
Turning to `CCCCOCCOCCOCc1cc2c(cc1CCC)OCO2`, the result in test [1], in [3], in test [4], in test [5] and in test [6] was inactive. Moreover, the AC50 in [2] is 15.9 µM (active); in [7] it was 5.97 µM (active); in test [9], 10 µM (active); in [10], 1.53 µM (active).
Take `CCCCCOC(=O)COc1cc(N2C(=O)C3=C(CCCC3)C2=O)c(F)cc1Cl`: the outcome in test [1], in test [2], in test [3] and in test [5] was inactive. For the same molecule, the concentration at half-maximal activity (AC50) in [4] is 14.3 µM (active); in [10] it was 1.29 µM (active).
In the case of `CCCCC(CC)CN1C(=O)C2C3C=CC(C3)C2C1=O` (stereo not given), the result in test [1], in test [3] and in [6] was inactive. Besides, the AC50 in test [2] is 15.3 µM (active); in test [4], 32.7 µM (active); in [5], 20 µM (active); in test [10] it was 5.57 µM (active).
`CCCCC(CC)COC(=O)c1ccccc1C(=O)O` (stereo not given): the outcome in [1], in [2], in test [3], in test [4] and in test [5] was inactive.
As for `O=C(O)c1ccccc1`, the result in test [1], in test [2], in test [3], in test [4], in test [5] and in test [8] was inactive.
For the molecule `C=CCOC(Cn1ccnc1)c1ccc(Cl)cc1Cl` (stereo not given), the result in test [1] and in [5] was inactive. Also, the concentration at half-maximal activity (AC50) in test [2] was 13.9 µM (active); in [3], 37.1 µM (active); in test [4], 31.9 µM (active); in test [6], 0.628 µM (active); in [8], 2.52 µM (active); in [7], 1.55 µM (active). In addition, in test [9], the AC50 is 0.188 µM (active).
